PubChem BioAssay (NCATS)
Records with an inconclusive call do not appear. A number with no mark means an inactive call. Activity calls are given as the source filed them. Calls come from the whole dose curve.

target: Nucleoprotein (Lymphocytic choriomeningitis virus (strain Armstrong)) (UniProt P09992); assay: qHTS for Inhibitors of the Functional Ribonucleoprotein Complex (vRNP) of Lymphocytic Choriomeningitis Arenaviruses (LCMV): LCMV Primary Screen - GLuc reporter signal (AID 1347086); settings: LCMV minigenome vRNP cell assay, Gaussia luciferase reporter; series mostly up to 57.5 µM; activity change, negative = inhibition: at the top concentration; note: nearly all actives have a fitted effect of over 70% in size
Sequence (P09992 whole entry, looked up): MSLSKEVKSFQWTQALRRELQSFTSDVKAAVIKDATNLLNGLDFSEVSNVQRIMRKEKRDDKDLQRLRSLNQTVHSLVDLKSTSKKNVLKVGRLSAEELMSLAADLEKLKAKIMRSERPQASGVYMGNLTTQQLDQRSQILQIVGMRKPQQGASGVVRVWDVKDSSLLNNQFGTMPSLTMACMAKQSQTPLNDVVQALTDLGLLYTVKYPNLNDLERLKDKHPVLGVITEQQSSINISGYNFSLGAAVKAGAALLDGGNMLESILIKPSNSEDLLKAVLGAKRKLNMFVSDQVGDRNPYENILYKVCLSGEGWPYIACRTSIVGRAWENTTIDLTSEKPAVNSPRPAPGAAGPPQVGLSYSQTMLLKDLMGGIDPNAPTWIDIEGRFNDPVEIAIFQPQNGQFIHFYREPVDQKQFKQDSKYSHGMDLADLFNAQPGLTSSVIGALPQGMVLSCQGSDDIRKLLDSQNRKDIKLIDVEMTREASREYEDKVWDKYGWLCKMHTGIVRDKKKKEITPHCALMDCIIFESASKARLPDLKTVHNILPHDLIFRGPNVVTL
% is set by controls: 0 for no effect and ±100 for the full control effect.

Structure (SMILES)	Potency	activity change, negative = inhibition
COc1ccc2[nH]cc(CCNC(C)=O)c2c1	inactive	
CC(=O)Nc1ccc(/C=N/NC(N)=S)cc1		7.61%
Cc1cc2cc3c(C)cc(=O)oc3c(C)c2o1		10.9%
CCc1cc(S(=O)(=O)O)c2cc(C(C)C)cccc1-2		-1.01%
CN(C)[C@@H]1C(=O)C(C(N)=O)=C(O)[C@@]2(O)C(=O)C3=C(O)c4c(O)cccc4C[C@H]3C[C@@H]12		-4.47%
C[C@]12CCC(=O)C=C1CC[C@H]1[C@@H]3CC[C@](O)(C(=O)CO)[C@@]3(C)C[C@H](O)[C@@]12F		19.8%
CC(COc1ccccc1)NN (stereo not drawn)		-1.61%
CC(CC(C#N)(c1ccccc1)C(C)C)N(C)C (stereo not drawn)		3.09%
NCc1ccc(S(N)(=O)=O)cc1		0.657%
CC12CCC(CC1)C(C)(C)O2		9.33%
Cc1ccnc(NS(=O)(=O)c2ccc(N)cc2)n1		3.83%
COc1ccnc(CS(=O)c2nc3ccc(OC(F)F)cc3[nH]2)c1OC (stereo not drawn)		2.27%
CN1CCN(c2c(F)cc3c(=O)c(C(=O)O)cn4c3c2SCC4)CC1		-3.15%
C[N+](C)(C)CCCCCC[N+](C)(C)C	inactive	
CN1[C@@H]2CCC[C@@H]1CC(NC(=O)c1nn(C)c3ccccc13)C2 (stereo partly drawn)		-1.71%
OCc1ccc(Cl)cc1Cl		1.78%
CC(=O)NC(=O)c1ccccc1O		-6.54%
NCCCC[C@H](N[C@@H](CCc1ccccc1)C(=O)O)C(=O)N1CCC[C@H]1C(=O)O		9.65%
O=c1[nH]cnc2[nH]ncc12	inactive	

Structure (SMILES)	Potency	activity change, negative = inhibition
CCC(C(=O)OCCN(CC)CC)c1ccccc1 (stereo not drawn)		20.5%
O=C(Oc1ccccc1)c1ccccc1O		8.84%
CN1CCN(N)CC1		11.6%
COc1ccc(C2CNC(=O)C2)cc1OC1CCCC1 (stereo not drawn)	inactive	
Cc1c(C(=O)NCCO)[n+](=O)c2ccccc2n1[O-]		12.1%
CC(=O)O[C@]1(C(C)=O)CC[C@H]2[C@@H]3C[C@H](C)C4=CC(=O)CC[C@]4(C)[C@H]3CC[C@@]21C		27.3%
CN1C(C)(C)CCCC1(C)C		0.142%
Cc1ccc(-c2ccccc2C#N)cc1		-2.58%
Cc1c(I)c(=O)n(-c2ccccc2)n1C		-1.12%
O=C(CS(=O)Cc1ccco1)NC/C=C\COc1cc(CN2CCCCC2)ccn1 (stereo not drawn)		2.06%
CC(C)(C)NCC(O)c1cc(O)cc(O)c1 (stereo not drawn)	inactive	
COCCOCC(OC)OC		-2.38%
COc1cc(OC)c(C(=O)CCCN2CCCC2)c(OC)c1	inactive	
CCN1CC(CCN2CCOCC2)C(c2ccccc2)(c2ccccc2)C1=O (stereo not drawn)		4.64%
CCOC(=O)Oc1ccc(CCNC(=O)[C@H](CCSC)NC(C)=O)cc1OC(=O)OCC		3.18%
CC(C)CCOC(=O)c1ccc(N(C)C)cc1		28.7%
O=C(CCCl)NCc1ccccc1		17.2%
NS(=O)(=O)c1cc(C(=O)O)cc(N2CCCC2)c1Oc1ccccc1		4.8%
Cc1ccc(C(=O)C(=O)O)cc1C		-0.541%
